Test results: PubChem BioAssay (NCI)
About 83,000 compounds went through this panel and 20% of them were active in at least one assay; those are over-represented in the sample as a whole.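 For each line, cells grew in 96-well plates with the test compound present at a single concentration for 48 hours.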 Calls of active or inactive are those of the source. How the source made its calls: active means growth percent below 10; inactive means the rest.

Assays:
Assay in all cases: NCI-60 one-dose screen, 48 h (100 = growth as untreated, 0 = no growth, -100 = all killed)
Details in all cases: 10 µM unless noted
[1] = tested on: DU-145 prostate
[2] = tested on: K-562 leukemia
[3] = tested on: MALME-3M melanoma
[4] = tested on: MDA-MB-231 breast
[5] = tested on: RXF 393 renal
[6] = tested on: SF-268 CNS
[7] = tested on: SF-295 CNS
[8] = tested on: SF-539 CNS
[9] = tested on: UACC-257 melanoma
[10] = tested on: M14 melanoma
[11] = tested on: HCT-15 colon
[12] = tested on: HT29 colon
[13] = tested on: SNB-75 CNS
[14] = tested on: SNB-19 CNS
[15] = tested on: U251 CNS
[16] = tested on: PC-3 prostate
[17] = tested on: SK-MEL-5 melanoma
[18] = tested on: UACC-62 melanoma
[19] = tested on: LOX IMVI melanoma
[20] = tested on: SK-MEL-28 melanoma

Measured: growth

CCc1c(C)c2cc3c(c(C)c2oc1=O)OCC(=O)N3
inactive: [1] 72.5% | [2] 82.5% | [3] 79% | [4] 65.6% | [5] 68% | [6] 68.3% | [7] 71.7% | [8] 67.8% | [9] 84.3% | [10] 88.8% | [11] 67.2% | [12] 64.1% | [13] 14.3% | [14] 64.3% | [15] 62% | [16] 80.4% | [17] 81.1% | [18] 69.6% | [19] 65.3%

CC(=O)n1cc(/C=C2\N=C(c3ccc(Cl)cc3)N(c3ccc(S(=O)(=O)Nc4nccs4)cc3)C2=O)c2ccccc21
inactive: [1] 102% | [2] 59.6% | [3] 120% | [4] 95.5% | [5] 86.7% | [6] 83% | [7] 85.6% | [8] 90.6% | [9] 99.7% | [10] 83.4% | [11] 95% | [12] 103% | [13] 92.2% | [14] 67.7% | [15] 56.2% | [16] 72.6% | [17] 80.1% | [18] 84.1% | [19] 93.2%

COc1ccc(CNc2nc3ccccc3c3c(=O)c4ccccc4sc23)cc1OC
inactive: [1] 74% | [2] 69.3% | [3] 66.6% | [4] 61.5% | [5] 61% | [6] 78.7% | [7] 68.3% | [8] 81% | [9] 88.6% | [10] 86.2% | [11] 90.2% | [12] 73% | [13] 21.8% | [14] 86.5% | [15] 79.8% | [16] 72.9% | [17] 78% | [18] 68.8% | [19] 82.7%

O=c1c2ccccc2sc2c(N3CCCC3)nc3ccccc3c12
inactive: [1] 99% | [2] 86.5% | [3] 136% | [4] 90.5% | [5] 103% | [6] 98.9% | [7] 115% | [8] 102% | [9] 106% | [10] 114% | [11] 94% | [12] 92.3% | [13] 86.6% | [14] 95.9% | [15] 98.5% | [16] 83.4% | [17] 92.6% | [18] 79% | [19] 85.9%

O=C(NNC(=O)c1ccc([N+](=O)[O-])cc1)c1ccc([N+](=O)[O-])cc1
inactive: [1] 113% | [2] 93.6% | [3] 112% | [4] 117% | [5] 111% | [6] 101% | [7] 94.2% | [8] 91.4% | [9] 111% | [10] 95.4% | [11] 97% | [12] 101% | [13] 84.5% | [14] 109% | [15] 104% | [16] 102% | [17] 99.8% | [18] 99.9% | [19] 97.2%

Cn1c2ccccc2c2ssc(=S)c21
inactive: [1] 116% | [2] 82.9% | [3] 81.9% | [4] 99.9% | [5] 108% | [6] 103% | [7] 97.3% | [8] 97.5% | [9] 98.8% | [10] 89.3% | [11] 92.1% | [12] 110% | [13] 99.3% | [14] 100% | [15] 96.2% | [16] 101% | [17] 89.8% | [18] 95.8% | [19] 91.9% | [20] 108%

COc1cc(Cn2cc3c(c2)-c2onc(CO)c2CC3)cc(OC)c1OC
inactive: [1] 103% | [2] 78.5% | [3] 79.7% | [4] 103% | [5] 95.8% | [6] 96% | [7] 92.1% | [8] 96.8% | [9] 93.2% | [10] 85.8% | [11] 89% | [12] 104% | [13] 82% | [14] 94.5% | [15] 97.6% | [16] 88.7% | [17] 83.3% | [18] 80.3% | [19] 94.7% | [20] 93.7%

C=C1C(=O)O[C@H]2[C@H]1CC/C(COC(=O)CCCC(=O)OC/C1=C/CC[C@@]3(C)O[C@H]3[C@H]3OC(=O)C(=C)[C@@H]3CC1)=C\CC[C@@]1(C)O[C@@H]21
active: [2] 7.38% | [3] -8.44% | [4] 2.73% | [5] -74.2% | [8] 0.465% | [9] -39.9% | [10] -33.1% | [11] 4.33% | [12] -40% | [18] -18.7% | [19] -70.3% | [20] 8.77%
inactive: [1] 20.8% | [6] 44.2% | [7] 78.3% | [13] 93.3% | [14] 67.6% | [15] 48% | [16] 55.2% | [17] 33.4%

Clc1ccc(OCc2nc(-c3ccccc3)n[nH]2)c(Cl)c1
inactive: [1] 109% | [2] 111% | [3] 104% | [4] 98.8% | [5] 108% | [6] 96.6% | [7] 97.8% | [8] 99.4% | [9] 97.8% | [10] 106% | [11] 101% | [12] 101% | [13] 93.6% | [14] 99.3% | [15] 95.5% | [16] 87.3% | [17] 100% | [18] 95.6% | [19] 94.6% | [20] 110%

O=C(O)c1cccc2oc(-c3ccccc3O)nc12
active: [19] 4.75%
inactive: [1] 63.6% | [2] 60.9% | [3] 70.9% | [4] 51.9% | [5] 61% | [6] 45% | [7] 31.7% | [8] 50% | [9] 80.2% | [10] 54.8% | [11] 34.1% | [12] 36.1% | [13] 74.7% | [14] 67.8% | [15] 45.6% | [16] 47.8% | [17] 58.1% | [18] 65% | [20] 77.9%

Fc1ccc(/C=N/n2c(-c3cc(Cl)cc(Cl)c3Cl)nn(CNc3ccc(Cl)nn3)c2=S)cc1
inactive: [1] 121% | [2] 85.8% | [3] 103% | [4] 83.3% | [5] 97% | [6] 105% | [7] 121% | [8] 97.6% | [9] 98.1% | [10] 85.6% | [11] 110% | [12] 103% | [13] 99.4% | [14] 101% | [15] 90% | [16] 86.7% | [17] 102% | [18] 86.7% | [19] 96.8%

COc1ccc(-n2c(-c3ccc(NC(=O)CCCl)cc3)nnc2-c2cc(OC)c(OC)c(OC)c2)cc1
active: [5] 8.38%
inactive: [1] 22.7% | [2] 49.8% | [3] 71.4% | [4] 53.2% | [6] 78.6% | [7] 53.1% | [8] 41.5% | [9] 52.1% | [10] 59.5% | [11] 41.1% | [12] 18.9% | [13] 90.9% | [14] 52% | [15] 34.4% | [16] 49.8% | [17] 48.2% | [18] 48.1% | [19] 57.1% | [20] 27.8%

COc1cc(/C=C/C(=O)c2ccc(Oc3ncnc4ccccc34)cc2)cc(OC)c1OC
inactive: [1] 21.4% | [2] 12.1% | [3] 98.9% | [4] 86.5% | [5] 84.3% | [6] 81.1% | [7] 86.7% | [8] 63.6% | [9] 93.3% | [10] 73.8% | [11] 41.5% | [12] 79.7% | [13] 69.5% | [14] 68.6% | [15] 60.3% | [16] 75.6% | [17] 81% | [18] 65.9% | [19] 40.4% | [20] 89.4%

CC(/C=C/C=C(\C)[C@H](O)[C@H](C)C(=O)O[C@H]1C[C@H](C)C=C2C=C[C@@]3(C)O[C@@H](O)CC(=O)[C@]3(C)[C@H]21)=C\C=C\C(=O)O
active: [1] 4.82% | [2] 5.89% | [3] -57% | [5] -49.5% | [6] 7.59% | [7] 2.34% | [8] -15.9% | [9] 2.06% | [10] -51.3% | [12] 0.326% | [13] -14.2% | [14] -0.761% | [15] -3.9% | [16] 7.61% | [17] -69% | [18] -32% | [19] 6.81%
inactive: [4] 19.8% | [11] 17.3%

COc1ccc(Cl)cc1NC(=O)c1cc2c(n1C)-c1nc(NC(=O)C(C)C)sc1CC2
active: [8] -27.9%
inactive: [1] 83.5% | [2] 79.8% | [3] 99.3% | [4] 30.5% | [5] 101% | [6] 71.2% | [7] 92.5% | [9] 88% | [10] 84.8% | [11] 50.7% | [12] 66.7% | [13] 59.3% | [14] 83.1% | [15] 59.9% | [16] 60.6% | [17] 61% | [18] 83.1% | [19] 93%

COc1ccc(NC(=O)COCCOCCNC[C@@H]2C(=O)O[C@H]3[C@H]2CC/C(COC(=O)OC/C2=C/CC[C@@]4(C)O[C@H]4[C@H]4OC(=O)[C@@H](CN(C)C)[C@@H]4CC2)=C\CC[C@@]2(C)O[C@@H]32)c(O)c1C(N)=O
active: [2] 5.46% | [3] -21.1% | [5] -40.5%
inactive: [1] 57% | [4] 21.8% | [6] 91.5% | [7] 105% | [8] 46.4% | [9] 40.5% | [10] 53.9% | [11] 17.1% | [12] 14% | [13] 84.1% | [14] 94.1% | [15] 80.8% | [16] 80.2% | [17] 85.7% | [18] 43% | [19] 35.1%
